The values below come from PubChem BioAssay.

In general, inhibition refers to the drop in the measured response relative to a control, in per cent.

A short description of assay [1]: yeast TOR pathway RPL19A-GFP modulators, primary screen, cell-based, S. cerevisiae, multiplex flow cytometry (AID 1862; in the data active = percent of DMSO control GFP below about 86%;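 also: lower values mimic rapamycin by blocking the RPL19A rise seen in DMSO cells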). Particulars: S. cerevisiae RPL19A-GFP strain, flow cytometry fluorescence, 3 h; at 10 µM; stronger effect = lower value. (Flow cytometry measures light scatter and fluorescence of single cells or particles in a stream.)
Assay [2] in a line: modulators of MEP2-GFP levels in yeast, primary screen, S. cerevisiae, multiplex flow cytometry (AID 1867;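 active = GFP response, as percent of the DMSO control, above the screen-wide mean plus 3 SD, about 139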;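 also: median GFP channel fluorescence of barcode-gated MEP2-GFP cells measured by flow cytometry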). The note with it: S. cerevisiae MEP2-GFP strain, 3 h, at 10 µM, stronger effect = higher value.
Assay [3] can be described thus: modulators of CIT2-GFP expression in yeast, primary screen, S. cerevisiae, GFP fusion, multiplex flow cytometry (AID 1870;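 active = percent response above a set limit, the screen-wide mean plus 3 SD, cut at about 130% in these data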;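 also: barcoded CIT2-GFP strain pooled with four other GFP strains with rapamycin as positive control; median GFP fluorescence per well over plate mean of DMSO wells so 100% = DMSO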). The note with it: 3 h, at 10 µM, stronger effect = higher value.
The nature of assay [4]: modulators of LAP4-GFP expression in yeast, primary screen, S. cerevisiae, multiplex flow cytometry (AID 1873;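 active = GFP signal, as percent of the solvent control, above the screen mean plus 3 SD, about 149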). Particulars: 3 h, at 10 µM, stronger effect = higher value.
A short description of assay [5]: modulators of AGP1-GFP expression in yeast TOR pathway, primary screen, cell-based, multiplex flow cytometry, S. cerevisiae (AID 1887;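 active = GFP signal above the screen-wide mean plus 3 SD, that is over about 124.5% of the solvent control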;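 also: AGP1-GFP fusion strain of S. cerevisiae within a five-strain barcoded multiplex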). Particulars: 3 h, at 10 µM, stronger effect = higher value.
Assay [6] in a line: inhibitors of CD8+ T cell-vesicle binding, pilot screen, LFA-1/ICAM-1 modulator project, MLPCN validation set, flow cytometry (AID 2523;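 active = response below a set limit, under 55% cells CD8-positive and vesicle-bound, and CD8 cells' 90th-percentile brightness under 279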;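 as to vesicle binding response: mean PE anti-B7-1 fluorescence of CD8+ cells relative to row control; 100% = QL9-loaded vesicles with DMSO vehicle in the same plate row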). Particulars: 2C mouse CD8+ T cells, at 7 µM, stronger effect = lower value; double positive events: measured here: CD8+/vesicle+ event percentage.
Assay [7] addresses Integrin beta-1 (Homo sapiens) + Integrin alpha-4 (Homo sapiens) (UniProt P13612+P05556). Briefly: inhibition of HUTS-21 binding to VLA-4, pilot screen, VLA-4 allosteric modulator project, U937 cells, HUTS-21 mAb, flow cytometry, validation set (AID 2674;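 active = inhibition above 50%, about 3 SD of the validation set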;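 also: antibody binding induced by the VLA-4 ligand LDV present at three times its Kd; 0% = LDV ligand with antibody and no compound and 100% = antibody without LDV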). The note with it: HUTS-21 LIBS mAb binding, at 6.7 µM, stronger effect = higher value.
Assay [8] in a line: superoxide lowering in aged yeast cells, pilot screen, validation compound set (AID 2706;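 active = superoxide response below 65% of plate, a cut near 3 SD across the whole screen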;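 also: yeast exposed to compound for one week at 30 degrees C before staining; 100% = mean of all compound wells on the same plate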). The note with it: S. cerevisiae aging, superoxide DHE fluorescence; at 10 µM; stronger effect = lower value.
Assay [9] concerns the target Beta-adrenergic receptor kinase 1 (Homo sapiens) (UniProt P25098). Briefly: GRK2 binders displacing RNA aptamer, biochemical, validation, human GRK2, bead flow cytometry (AID 488806;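 active = aptamer binding inhibition above 30%, about 3 SD of noise from non-fluorescent compounds; inactive = inhibition at or below 30%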). Particulars: bead-bound GRK2, FAM-aptamer displacement, at 10 µM, stronger effect = higher value.
Assay [10] concerns the target Beta-2 adrenergic receptor (Homo sapiens) (UniProt P07550). Briefly: beta2AR agonists driving receptor internalization, pilot screen, cell-based, FAP fluorogen, flow cytometry, validation set (AID 504459;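 active = percent response above 42, roughly 3 SD of non-fluorescent test compounds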;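 also: agonist-driven loss of surface beta2AR via internalization measured by FAP dye flow cytometry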). Particulars: Am2.2-beta2AR cells, FAP surface receptor flow cytometry; at 10 µM; stronger effect = higher value.
In assay [11] the target is AP-2 complex subunit beta (Homo sapiens) (UniProt P63010). Briefly: inhibitors of arrestin peptide binding to AP2, pilot screen, biochemical, validation set, GST-AP2 beads, flow cytometry (AID 504541;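 active = inhibition above 54%, about 3 SD of non-fluorescent compounds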;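 also: AP2 carries R879A mutation and is captured from E. coli lysate; bead-bound FITC arrestin peptide fluorescence measuring arrestin peptide binding to AP2; 0% = DMSO wells and 100% = excess unlabeled arrestin peptide control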). Particulars: FITC arrestin peptide, at 10 µM, stronger effect = higher value.
Assay [12] in a line: yeast V-ATPase proton transport modulators, S. cerevisiae, pHLuorin, HTS validation (AID 504600; in the data active = response above about 15%;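 also: plate controls were DMSO for no effect and reference compound for full effect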). Particulars: S. cerevisiae pHLuorin cytosolic pH, at 10 µM, stronger effect = higher value.
The test system of assay [13] is anti-desmoglein-3 scFv antibody binding to human DSG3. Nature of the assay: inhibitors of anti-DSG3 scFv binding to DSG3, pilot screen, biochemical, validation compound set, bead-based, flow cytometry (AID 588368;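 active = binding below the plate cutoff, the plate median minus 3 SD, with a reading above zero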;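 also: signal is the median channel fluorescence of bead-bound GFP antibody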). Particulars: Protein G beads, DSG3-Fc, scFv-GFP binding, at 10 µM, stronger effect = lower value.
Assay [14] has as its system Botulinum neurotoxin type F light chain protease (Clostridium botulinum). Nature of the assay: Botulinum neurotoxin type F light chain protease inhibition, multiplex microsphere flow cytometry, validation set (AID 588459). Particulars: multiplex microsphere protease substrate cleavage assay, at 10 µM, stronger effect = higher value.
Assay [15] has as its target Botulinum neurotoxin type A (Clostridium botulinum) (UniProt P0DPI0). Briefly: BoNT/A light chain protease inhibitors, biochemical, multiplex microsphere flow cytometry, validation set (AID 588460). The note with it: at 10 µM, stronger effect = higher value.
The target of assay [16] is Lethal factor (Bacillus anthracis) (UniProt P15917). Briefly: Lethal factor protease inhibitors, Bacillus anthracis, multiplex microsphere cleavage assay, validation set (AID 588461). The note with it: flow cytometry, at 10 µM, stronger effect = higher value.
The nature of assay [17]: inhibitors of fungal efflux pumps CDR1, CDR2, MDR1, pilot screen, validation compound set, multiplex, phenotypic (AID 588506;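 active = efflux inhibition above 0.42, the validation set average plus 4 SD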;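 also: Nile Red retained in cells so higher fluorescence means more efflux inhibition; 0 = negative control wells and 1 = enniatin B 25 µM full block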). Particulars: S. cerevisiae pump-expressing triplex, Nile Red efflux flow cytometry; at 10 µM; stronger effect = higher value.
The target of assay [18] is ATP-binding cassette sub-family B member 6 (Homo sapiens) (UniProt Q9NP58). Nature of the assay: ABCB6 transporter inhibitors, pilot screen, K562-ABCB6 cells, flow cytometry, validation set (AID 588550;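 active = inhibition above the screen-wide mean plus 3 SD, about 51%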;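 also: 0% = DMSO wells and 100% = benzethonium chloride 70 µM positive control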). The note with it: K562-ABCB6 porphyrin accumulation, 1 h, at 10 µM, stronger effect = higher value.
A short description of assay [19]: promoters of myeloid differentiation in arrested cells, primary screen, cell-based, GFP/MAC1 double positive, flow cytometry, validation set (AID 588685;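 active = differentiation response of at least 50%, scaled between solvent and reference control, from cells with both markers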;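 also: compound exposure lasts four days before antibody staining and flow analysis; 0% = DMSO wells and 100% = 5 µM fulvestrant positive control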). The note with it: ER-HoxA9 marrow cells, stronger effect = higher value.

Records with an inconclusive call do not appear. The source made the active and inactive calls. Unless noted, no rule for the calls is given here.

Chain of ATP-binding cassette sub-family B member 6 (Homo sapiens) (Q9NP58 whole entry, looked up): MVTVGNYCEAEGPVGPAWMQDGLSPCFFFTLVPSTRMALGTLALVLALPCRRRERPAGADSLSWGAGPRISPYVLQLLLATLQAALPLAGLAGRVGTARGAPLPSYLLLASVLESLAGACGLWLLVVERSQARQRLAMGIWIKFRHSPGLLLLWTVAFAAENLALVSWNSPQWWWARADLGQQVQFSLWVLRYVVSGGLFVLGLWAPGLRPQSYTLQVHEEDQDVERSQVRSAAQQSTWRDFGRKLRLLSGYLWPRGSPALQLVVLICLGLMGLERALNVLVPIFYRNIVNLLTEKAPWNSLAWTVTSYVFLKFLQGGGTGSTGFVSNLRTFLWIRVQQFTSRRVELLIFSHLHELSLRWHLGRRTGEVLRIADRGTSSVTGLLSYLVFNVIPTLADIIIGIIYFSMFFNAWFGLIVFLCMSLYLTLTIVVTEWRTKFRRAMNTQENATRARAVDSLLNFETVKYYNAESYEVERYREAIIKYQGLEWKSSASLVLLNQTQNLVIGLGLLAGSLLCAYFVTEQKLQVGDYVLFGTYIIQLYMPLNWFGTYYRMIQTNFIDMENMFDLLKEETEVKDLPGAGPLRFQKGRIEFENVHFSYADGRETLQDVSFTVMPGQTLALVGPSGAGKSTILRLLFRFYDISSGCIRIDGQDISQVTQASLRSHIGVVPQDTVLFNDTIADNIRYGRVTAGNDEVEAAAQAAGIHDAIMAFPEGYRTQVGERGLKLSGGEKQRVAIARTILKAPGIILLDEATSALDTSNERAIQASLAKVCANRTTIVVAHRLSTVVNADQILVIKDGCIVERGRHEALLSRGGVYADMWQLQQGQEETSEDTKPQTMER
Chain of Beta-adrenergic receptor kinase 1 (Homo sapiens) (P25098 whole entry, looked up): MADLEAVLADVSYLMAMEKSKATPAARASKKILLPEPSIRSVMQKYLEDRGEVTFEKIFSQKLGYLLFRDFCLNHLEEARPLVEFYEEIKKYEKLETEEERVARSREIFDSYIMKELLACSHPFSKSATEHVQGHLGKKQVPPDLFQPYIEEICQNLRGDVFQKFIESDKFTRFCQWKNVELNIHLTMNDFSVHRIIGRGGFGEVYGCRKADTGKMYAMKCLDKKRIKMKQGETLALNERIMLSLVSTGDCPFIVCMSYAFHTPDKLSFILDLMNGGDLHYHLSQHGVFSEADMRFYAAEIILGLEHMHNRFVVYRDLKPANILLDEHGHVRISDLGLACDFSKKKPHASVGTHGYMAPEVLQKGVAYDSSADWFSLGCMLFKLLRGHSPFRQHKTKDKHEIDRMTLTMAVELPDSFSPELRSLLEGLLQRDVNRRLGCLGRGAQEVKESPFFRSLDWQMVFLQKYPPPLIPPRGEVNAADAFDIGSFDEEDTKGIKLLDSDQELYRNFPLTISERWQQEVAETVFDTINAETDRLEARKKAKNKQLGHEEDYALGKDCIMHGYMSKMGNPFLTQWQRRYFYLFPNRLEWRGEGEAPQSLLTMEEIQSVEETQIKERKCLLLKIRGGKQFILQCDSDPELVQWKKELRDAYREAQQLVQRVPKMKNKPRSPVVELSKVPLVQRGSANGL
Chain of Beta-2 adrenergic receptor (Homo sapiens) (P07550 whole entry, looked up): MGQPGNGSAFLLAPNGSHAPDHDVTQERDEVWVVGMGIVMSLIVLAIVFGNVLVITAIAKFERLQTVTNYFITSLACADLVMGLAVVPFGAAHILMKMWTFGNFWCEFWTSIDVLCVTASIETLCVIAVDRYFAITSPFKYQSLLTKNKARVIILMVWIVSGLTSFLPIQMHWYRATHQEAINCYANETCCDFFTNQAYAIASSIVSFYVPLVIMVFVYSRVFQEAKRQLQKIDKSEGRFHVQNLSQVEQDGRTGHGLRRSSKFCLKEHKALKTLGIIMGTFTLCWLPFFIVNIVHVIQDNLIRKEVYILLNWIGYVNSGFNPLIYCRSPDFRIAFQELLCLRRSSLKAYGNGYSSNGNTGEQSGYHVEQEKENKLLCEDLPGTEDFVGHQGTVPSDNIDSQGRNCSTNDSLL
Chain of Botulinum neurotoxin type A (Clostridium botulinum) (P0DPI0 whole entry, looked up): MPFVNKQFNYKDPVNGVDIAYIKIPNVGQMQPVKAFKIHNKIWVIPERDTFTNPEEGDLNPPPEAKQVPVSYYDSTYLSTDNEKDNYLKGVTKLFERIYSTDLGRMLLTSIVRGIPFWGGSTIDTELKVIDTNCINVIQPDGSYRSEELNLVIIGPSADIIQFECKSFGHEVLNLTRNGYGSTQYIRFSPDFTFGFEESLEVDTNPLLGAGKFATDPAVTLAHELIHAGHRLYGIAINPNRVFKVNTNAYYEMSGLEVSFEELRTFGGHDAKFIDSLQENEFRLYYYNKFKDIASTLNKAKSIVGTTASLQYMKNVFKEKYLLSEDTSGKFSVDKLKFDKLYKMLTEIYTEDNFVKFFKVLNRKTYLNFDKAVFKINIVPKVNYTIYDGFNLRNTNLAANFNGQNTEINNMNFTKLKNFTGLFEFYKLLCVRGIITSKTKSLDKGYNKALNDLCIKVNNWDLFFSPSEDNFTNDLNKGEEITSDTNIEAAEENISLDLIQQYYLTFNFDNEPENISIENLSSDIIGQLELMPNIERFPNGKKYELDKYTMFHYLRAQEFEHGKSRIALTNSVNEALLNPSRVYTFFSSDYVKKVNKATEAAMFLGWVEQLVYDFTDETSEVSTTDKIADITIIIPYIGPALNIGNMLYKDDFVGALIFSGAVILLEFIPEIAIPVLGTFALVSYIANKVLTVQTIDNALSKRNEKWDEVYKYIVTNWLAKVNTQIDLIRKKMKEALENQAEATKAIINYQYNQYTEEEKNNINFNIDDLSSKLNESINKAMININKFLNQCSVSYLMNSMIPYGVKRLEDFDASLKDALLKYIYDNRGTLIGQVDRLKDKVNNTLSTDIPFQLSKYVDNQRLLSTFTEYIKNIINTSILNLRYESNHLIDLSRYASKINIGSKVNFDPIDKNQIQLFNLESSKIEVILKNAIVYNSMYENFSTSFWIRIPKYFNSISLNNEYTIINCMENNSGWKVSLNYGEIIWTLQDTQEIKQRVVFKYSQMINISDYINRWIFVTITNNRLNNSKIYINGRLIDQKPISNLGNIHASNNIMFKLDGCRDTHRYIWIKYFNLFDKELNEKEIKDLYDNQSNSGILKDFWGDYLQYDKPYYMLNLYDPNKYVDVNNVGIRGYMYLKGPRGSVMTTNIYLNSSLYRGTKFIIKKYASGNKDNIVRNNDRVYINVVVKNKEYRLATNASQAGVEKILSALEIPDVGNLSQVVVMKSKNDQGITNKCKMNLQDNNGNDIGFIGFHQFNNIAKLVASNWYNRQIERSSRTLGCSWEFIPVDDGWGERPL
Chain of AP-2 complex subunit beta (Homo sapiens) (P63010 whole entry, looked up, one chain of several): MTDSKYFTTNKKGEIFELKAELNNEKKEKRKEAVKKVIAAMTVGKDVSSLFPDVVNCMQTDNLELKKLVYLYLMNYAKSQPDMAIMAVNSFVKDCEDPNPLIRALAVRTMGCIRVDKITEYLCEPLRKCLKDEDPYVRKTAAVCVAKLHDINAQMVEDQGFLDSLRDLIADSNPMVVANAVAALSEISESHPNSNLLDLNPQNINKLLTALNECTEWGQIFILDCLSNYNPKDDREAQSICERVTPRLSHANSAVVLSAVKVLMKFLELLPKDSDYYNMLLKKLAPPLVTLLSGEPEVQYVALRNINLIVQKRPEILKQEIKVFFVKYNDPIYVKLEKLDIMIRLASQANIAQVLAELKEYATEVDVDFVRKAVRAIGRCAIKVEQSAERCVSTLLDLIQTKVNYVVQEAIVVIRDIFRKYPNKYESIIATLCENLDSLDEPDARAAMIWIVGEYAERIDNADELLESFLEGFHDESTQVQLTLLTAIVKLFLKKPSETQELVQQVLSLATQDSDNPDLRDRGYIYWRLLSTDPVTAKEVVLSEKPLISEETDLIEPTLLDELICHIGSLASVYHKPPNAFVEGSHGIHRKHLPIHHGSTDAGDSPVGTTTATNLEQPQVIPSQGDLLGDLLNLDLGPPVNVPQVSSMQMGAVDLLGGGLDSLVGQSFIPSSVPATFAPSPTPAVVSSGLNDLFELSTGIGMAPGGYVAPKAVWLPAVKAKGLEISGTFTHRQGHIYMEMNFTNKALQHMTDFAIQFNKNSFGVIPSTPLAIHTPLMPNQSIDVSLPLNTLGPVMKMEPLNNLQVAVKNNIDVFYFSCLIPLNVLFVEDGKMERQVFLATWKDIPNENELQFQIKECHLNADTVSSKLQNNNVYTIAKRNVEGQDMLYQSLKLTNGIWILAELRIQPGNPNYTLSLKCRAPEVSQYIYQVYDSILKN
Chain of Lethal factor (Bacillus anthracis) (P15917 whole entry, looked up): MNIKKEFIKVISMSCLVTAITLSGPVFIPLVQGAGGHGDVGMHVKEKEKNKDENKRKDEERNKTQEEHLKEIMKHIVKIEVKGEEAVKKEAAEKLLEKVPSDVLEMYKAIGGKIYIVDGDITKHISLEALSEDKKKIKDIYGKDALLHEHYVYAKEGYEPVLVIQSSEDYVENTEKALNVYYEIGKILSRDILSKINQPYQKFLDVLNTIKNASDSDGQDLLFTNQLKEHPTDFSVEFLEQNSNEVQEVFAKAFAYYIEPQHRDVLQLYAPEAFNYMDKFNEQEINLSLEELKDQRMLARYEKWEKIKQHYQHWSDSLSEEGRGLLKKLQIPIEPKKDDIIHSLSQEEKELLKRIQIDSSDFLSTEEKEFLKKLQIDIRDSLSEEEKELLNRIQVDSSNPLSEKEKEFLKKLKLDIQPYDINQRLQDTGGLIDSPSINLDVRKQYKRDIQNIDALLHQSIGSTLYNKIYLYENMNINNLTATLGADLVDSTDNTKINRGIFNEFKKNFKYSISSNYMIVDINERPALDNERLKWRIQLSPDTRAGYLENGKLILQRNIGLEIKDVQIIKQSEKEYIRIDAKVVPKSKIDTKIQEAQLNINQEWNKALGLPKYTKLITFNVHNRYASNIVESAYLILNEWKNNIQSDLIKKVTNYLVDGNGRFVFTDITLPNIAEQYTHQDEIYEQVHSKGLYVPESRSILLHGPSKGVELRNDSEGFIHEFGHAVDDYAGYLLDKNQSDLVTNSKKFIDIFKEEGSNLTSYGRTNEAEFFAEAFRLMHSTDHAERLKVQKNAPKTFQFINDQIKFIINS

Take `CC(=O)c1ccc(-c2ccccc2)cc1`: the percent of DMSO control GFP in assay [1] was 97% (inactive). In addition, the GFP response vs DMSO was 120% (inactive) in assay [2] and 84.7% (inactive) in assay [4]. The percent response of DMSO control in assay [3] was 110% (inactive). Also, the GFP response, % of DMSO in assay [5] was 103% (inactive). In addition, the double positive events in [6] came to 63.6%. In addition, the vesicle binding response in [6] is 339% (inactive). Besides, the inhibition in assay [7] was -15.8% (inactive); in assay [11], -0.36% (inactive); in assay [14], -2.6% (inactive); in [15], -1.2% (inactive); in assay [16], -1.9% (inactive); in assay [18], 14% (inactive). For the same molecule, the superoxide response (% of plate) in assay [8] is 96.8% (inactive). The aptamer binding inhibition in assay [9] was -3% (inactive). For the same molecule, the response was 9.21% (inactive) in assay [10] and 1% (inactive) in [12]. The binding (% of control) in assay [13] was 108% (inactive). Also, the efflux inhibition (fraction of control) in assay [17] was -0.06 (inactive). In addition, the differentiation response in assay [19] was 4.91% (inactive).

`C[C@@H]1O[C@@H](O[C@H]2C[C@@H](O)[C@]3(CO)[C@H]4[C@H](O)C[C@]5(C)[C@@H](C6COC(=O)C6)CC[C@]5(O)[C@@H]4CC[C@]3(O)C2)[C@H](O)[C@H](O)[C@H]1O` (stereo not given in full): the percent of DMSO control GFP in assay [1] was 97.3% (inactive). For the same molecule, the figures for the GFP response vs DMSO in assay [2] and in assay [4] were 102% (inactive) and 112% (inactive), respectively. Besides, the percent response of DMSO control in [3] was 105% (inactive). Further, in assay [5], the GFP response, % of DMSO was 119% (inactive). Moreover, the double positive events in assay [6] amounted to 62.7%. In addition, in assay [6], the vesicle binding response is 183% (inactive). The inhibition in assay [7] is 6.55% (inactive); in [11] it was -5.57% (inactive); in assay [14], -0.5% (inactive); in [15], -0.7% (inactive); in assay [16] it was 3.5% (inactive); in assay [18] it was -3% (inactive). Also, the superoxide response (% of plate) in [8] was 94.2% (inactive). For the same molecule, the aptamer binding inhibition in assay [9] is 1% (inactive). For the same molecule, the response in assay [10] was -12.8% (inactive); in assay [12], -2.1% (inactive). Besides, the binding (% of control) in assay [13] was 104% (inactive). Moreover, the efflux inhibition (fraction of control) in [17] is -0.04 (inactive). Besides, the differentiation response in assay [19] is -4% (inactive).

For `O=S(=O)(c1ccc(F)cc1)N1CCCCC1c1cccnc1` (stereo not given), in assay [1], the percent of DMSO control GFP is 99% (inactive). Also, the GFP response vs DMSO in assay [2] was 102% (inactive); in assay [4], 112% (inactive). The percent response of DMSO control in assay [3] was 98.3% (inactive). Also, the GFP response, % of DMSO in assay [5] was 113% (inactive). The same molecule displayed a double positive events in assay [6] of 62%. The vesicle binding response in assay [6] was 202% (inactive). Besides, the inhibition is -2.82% (inactive) in [7]; -4.49% (inactive) in [11]; 0.1% (inactive) in assay [14]; 0.8% (inactive) in assay [15]; 3.2% (inactive) in assay [16]; 3% (inactive) in assay [18]. In addition, in assay [8], the superoxide response (% of plate) is 99.7% (inactive). Moreover, the aptamer binding inhibition in assay [9] was -2% (inactive). Further, the response in assay [10] was -9.47% (inactive); in assay [12], 2.55% (inactive). The binding (% of control) in assay [13] was 105% (inactive). In addition, the efflux inhibition (fraction of control) in assay [17] was 0.08 (inactive). Also, the differentiation response in [19] was -11.9% (inactive).

As to `COP(=S)(OC)SCN1C(=O)c2ccccc2C1=O`, the percent of DMSO control GFP in assay [1] was 90.6% (inactive). In addition, the GFP response vs DMSO in assay [2] is 92.7% (inactive); in [4] it was 144% (inactive). Also, the percent response of DMSO control in assay [3] was 97% (inactive). Moreover, in assay [5], the GFP response, % of DMSO is 107% (inactive). For the same molecule, the double positive events in [6] turned out to be 63.5%. In addition, in [6], the vesicle binding response was 194% (inactive). For the same molecule, the inhibition is 0.59% (inactive) in [7]; -11.6% (inactive) in assay [11]; -1.7% (inactive) in assay [14]; -0.5% (inactive) in assay [15]; -2.9% (inactive) in [16]; -1% (inactive) in assay [18]. For the same molecule, the superoxide response (% of plate) in [8] was 97.7% (inactive). Also, in assay [9], the aptamer binding inhibition was -4% (inactive). The response was -10.4% (inactive) in [10] and 6.49% (inactive) in assay [12]. The binding (% of control) in assay [13] is 96.4% (inactive). Also, in [17], the efflux inhibition (fraction of control) was -0.09 (inactive). In addition, the differentiation response in [19] was 3.88% (inactive).
